{
  "source": "PubChem BioAssay AID434970",
  "about": "(Sanford-Burnham Center for Chemical Genomics, 2010)",
  "note": "Out of some 11,000 compounds screened, about 310 (2.8%) were called active. Rule as the data show it: active = activity change below about -85%; inactive = the rest. This excerpt belongs to a sample that is enriched for actives.",
  "data": [
    {"test_system": "intestinal alkaline phosphatase [Mus musculus]", "test": "mouse intestinal phosphatase enzyme activation – biochemical, luminescence, single concentration, confirmation (AID 434970)", "conditions": "purified mouse IAP, CDP-Star luminescence, 30 min, at 10 µM; activation factor: measured here: IAP activation factor, stronger effect = higher value; activity change, negative = activation: stronger effect = lower value", "values": [
      {"smiles": "CC1CCCC(C(=O)O)N1C(=O)CCS", "note": "(configuration not stated)", "activation factor": 0.988, "activity change, negative = activation": "1.25% (inactive)"},
      {"smiles": "Cc1ccccc1N(CC(=O)N1CCN(c2ccccc2)CC1)S(C)(=O)=O", "activation factor": 0.932, "activity change, negative = activation": "6.8% (inactive)"},
      {"smiles": "COc1cc(OC)c2c(-c3ccccc3)cc(=O)oc2c1C(CCN1CCOCC1)c1ccc2c(c1)OCO2", "note": "(configuration not stated)", "activation factor": 0.932, "activity change, negative = activation": "6.8% (inactive)"},
      {"smiles": "C#CCOCCOCCOCCNc1nc(N2CCN(C(=O)CCCCCCCCCCNC(=O)[C@H]([C@@H](C)CC)n3cc(CCCCN=C(N)N)nn3)CC2)nc(N2CCN(C(=O)CCCCCCCCCCNC(=O)[C@H]([C@@H](C)CC)n3cc(CCCCN=C(N)N)nn3)CC2)n1", "activation factor": 22.7, "activity change, negative = activation": "-2170% (active)"},
      {"smiles": "CNC(=O)Nc1ccc(Cl)cc1", "activation factor": 1.26, "activity change, negative = activation": "-26.3% (inactive)"},
      {"smiles": "COc1cccc(NC(=S)NCCN2CCOCC2)c1", "activation factor": 1.08, "activity change, negative = activation": "-8.4% (inactive)"},
      {"smiles": "CC(=O)Cc1nsc(NC(=O)c2ccc(-c3cccc(C(F)(F)F)c3)o2)n1", "activation factor": 0.948, "activity change, negative = activation": "5.2% (inactive)"},
      {"smiles": "CCOC(=O)c1ccc(NC(=O)NC2CC3CCC(C2)N3Cc2nnnn2Cc2ccco2)cc1", "note": "(configuration not stated)", "activation factor": 1.95, "activity change, negative = activation": "-94.8% (inactive)"},
      {"smiles": "O=C(CSc1ncccn1)NCc1ccccc1", "activation factor": 1.02, "activity change, negative = activation": "-2% (inactive)"},
      {"smiles": "CCn1c(NCc2ccccn2)nc2ccccc21", "activation factor": 0.877, "activity change, negative = activation": "12.3% (inactive)"},
      {"smiles": "Cc1ccc(-c2csc(N)n2)s1", "activation factor": 0.219, "activity change, negative = activation": "78% (inactive)"},
      {"smiles": "Cc1onc(-c2ccccc2)c1C(=O)NCc1cccs1", "activation factor": 1.01, "activity change, negative = activation": "-0.85% (inactive)"},
      {"smiles": "COC(=O)c1cn(CC(=O)NC2CCCCC2)c2ccccc12", "activation factor": 1.04, "activity change, negative = activation": "-3.9% (inactive)"},
      {"smiles": "CC(NC(=S)Nc1ccc(S(=O)(=O)N2CCOCC2)cc1)C1CC2CCC1C2", "note": "(configuration not stated)", "activation factor": 2.45, "activity change, negative = activation": "-145% (active)"},
      {"smiles": "CCN(CC)S(=O)(=O)c1cccc(NC(=O)c2cc3ccccc3o2)c1", "activation factor": 0.883, "activity change, negative = activation": "11.7% (inactive)"},
      {"smiles": "COc1ccc(NC(=S)Nc2cccc(S(=O)(=O)N3CCCCC3)c2)cc1", "activation factor": 1.01, "activity change, negative = activation": "-1.4% (inactive)"},
      {"smiles": "O=C(Nc1ccc(F)cc1)Nc1csc2ccccc12", "activation factor": 1.94, "activity change, negative = activation": "-93.7% (inactive)"},
      {"smiles": "CCN1CCN(CCC(=O)Nc2cccc(OC)c2)CC1", "activation factor": 0.925, "activity change, negative = activation": "7.45% (inactive)"},
      {"smiles": "CC1(C)CC(=O)C2=C(C1)N=c1s/c(=C/c3ccc(F)c(F)c3)c(=O)n1C2c1ccc(F)cc1", "note": "(configuration not stated)", "activation factor": 0.856, "activity change, negative = activation": "14.4% (inactive)"},
      {"smiles": "Cc1cc(Cn2nc(-c3ccccc3)cc2C(=O)NCc2cccc(C(F)(F)F)c2)on1", "activation factor": 2.25, "activity change, negative = activation": "-125% (active)"},
      {"smiles": "Cc1ccc(Nc2nc(CSc3nnnn3C)cs2)cc1", "activation factor": 0.806, "activity change, negative = activation": "19.4% (inactive)"},
      {"smiles": "COc1ccc(C2C(C(=O)N3CCCC3)c3cc(OC)c(OC)cc3C(=O)N2C)cc1", "note": "(configuration not stated)", "activation factor": 0.989, "activity change, negative = activation": "1.1% (inactive)"},
      {"smiles": "CCNC(=O)C1CCN(S(=O)(=O)c2ccc(F)cc2)CC1", "activation factor": 0.998, "activity change, negative = activation": "0.15% (inactive)"},
      {"smiles": "O=C(Nc1ccc(Cl)cc1)Nc1ccc(Cl)c(Cl)c1", "activation factor": 2.27, "activity change, negative = activation": "-127% (active)"},
      {"smiles": "S=C(Nc1ccc(Cl)c(Cl)c1)NC1CCCCC1", "activation factor": 1.9, "activity change, negative = activation": "-90.1% (inactive)"},
      {"smiles": "S=C(Nc1ccc(Cl)c(Cl)c1)NC1CCN(Cc2ccccc2)CC1", "activation factor": 1.63, "activity change, negative = activation": "-62.7% (inactive)"},
      {"smiles": "CN1CC(COCc2ccccc2)Oc2ccccc2S1(=O)=O", "note": "(configuration not stated)", "activation factor": 1.04, "activity change, negative = activation": "-4.4% (inactive)"},
      {"smiles": "O=C(Nc1ccc2ccccc2c1)c1cn(-c2ccccc2)nc1-c1cccs1", "activation factor": 1.61, "activity change, negative = activation": "-60.9% (inactive)"},
      {"smiles": "CCOC(=O)c1c(-c2ccccc2)oc2ccc(O)c(CN(C)C)c12", "activation factor": 0.909, "activity change, negative = activation": "9.15% (inactive)"},
      {"smiles": "O=C1/C(=C/c2ccco2)CCc2ccccc21", "activation factor": 1.04, "activity change, negative = activation": "-4% (inactive)"},
      {"smiles": "O=C(Nc1ccc(Cl)cc1)NC1CCCCC1Cc1ccco1", "note": "(configuration not stated)", "activation factor": 2.11, "activity change, negative = activation": "-111% (active)"},
      {"smiles": "CNC[C@@H]1Oc2ccc(NC(=O)Nc3ccccc3)cc2C(=O)N([C@@H](C)CO)C[C@H]1C", "activation factor": 1.61, "activity change, negative = activation": "-61.5% (inactive)"},
      {"smiles": "C/C(=N\\NC(=O)c1nn(C)cc1Br)c1cccc(NC(=O)C2CCCC2)c1", "activation factor": 1.03, "activity change, negative = activation": "-3.45% (inactive)"},
      {"smiles": "CC(C)(C)c1ccc(NC(=O)NC2CCCc3ccccc32)cc1", "note": "(configuration not stated)", "activation factor": 3.53, "activity change, negative = activation": "-253% (active)"},
      {"smiles": "CCOc1ccc(Br)cc1S(=O)(=O)Nc1ccccc1N1CCOCC1", "activation factor": 0.919, "activity change, negative = activation": "8.1% (inactive)"},
      {"smiles": "CCN(CC)C(=O)CSc1nc(-c2cccs2)cc(-c2cccs2)c1C#N", "activation factor": 0.778, "activity change, negative = activation": "22.2% (inactive)"},
      {"smiles": "Cc1c(CN2CCC(C(=O)Nc3cccc(-c4cccc(Cl)c4)c3)CC2)cnn1C", "activation factor": 4.12, "activity change, negative = activation": "-312% (active)"},
      {"smiles": "CCOc1cc(/C=N\\NC(=O)c2ccc(NC(=O)CC)cc2)ccc1OC(=O)c1ccccc1", "activation factor": 1.02, "activity change, negative = activation": "-1.9% (inactive)"},
      {"smiles": "NC(=O)CSCc1cccc(Br)c1", "activation factor": 1.01, "activity change, negative = activation": "-0.9% (inactive)"},
      {"smiles": "CC[C@]1(C(=O)OC)[C@H]2C(=O)N(C)C(=O)[C@H]2[C@H]2CN(C)C(=NC3CCCCC3)N21", "activation factor": 0.984, "activity change, negative = activation": "1.6% (inactive)"},
      {"smiles": "CC(C)c1ccc(NC(=S)NCc2ccc3c(c2)OCO3)cc1", "activation factor": 1.36, "activity change, negative = activation": "-36.3% (inactive)"},
      {"smiles": "COC(=O)[C@H](C)N(Cc1ccc(Cl)c(Cl)c1)S(=O)(=O)CCNC1CCCC1", "activation factor": 0.943, "activity change, negative = activation": "5.7% (inactive)"},
      {"smiles": "CC[C@]12c3[nH]c4cc(-c5ccco5)ccc4c3CCN1C(=O)[C@@H](CC(=O)NC(C)(C)C)C[C@@H]2C(=O)N1CCN(C(=O)C2CC2)CC1", "activation factor": 0.984, "activity change, negative = activation": "1.6% (inactive)"},
      {"smiles": "CCOc1ccc(CCNC(=O)c2cc(-c3ccccc3)c(N3CCOCC3)s2)cc1OCC", "activation factor": 1.74, "activity change, negative = activation": "-73.9% (inactive)"},
      {"smiles": "CC(NC(=O)c1ccco1)c1ccc2c(c1)OCCO2", "note": "(configuration not stated)", "activation factor": 0.968, "activity change, negative = activation": "3.25% (inactive)"},
      {"smiles": "O=C(Nc1ccccc1)NC1CC2CCC(C1)N2Cc1nnnn1Cc1ccc2c(c1)OCO2", "note": "(configuration not stated)", "activation factor": 2.23, "activity change, negative = activation": "-123% (active)"}
    ]}
  ]
}
